Laboratory results reported in PubChem BioAssay (EPA / NIEHS).
Calls of active or inactive are those of the source. The calls were made as follows: active = hit-call score of the fitted dose curve at least 0.9, where 1 is the maximum; inactive = score below 0.9.

Experiments:
[1] = read-out: Interleukin-8 (IL8), CXCL8 (gene 3576); assay: BSK_LPS_IL8: BioMAP Diversity Plus: LPS Assay for Interleukin-8 (IL8) Biomarker Activity (AID 2283078); conditions: primary human HUVEC with PBMC; actives raise or lower the signal
Outline: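 HUVEC + PBMC co-culture, LPS-activated; test chemicals dosed, IL-8 read by ELISA at 24 h. Bidirectional curve fit vs DMSO baseline (gain or loss of signal).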

[2] = BSK_LPS_SRB: Viability Assessment in the BioMAP Diversity Plus: LPS Assay (AID 2283079); conditions: primary human HUVEC with PBMC;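 also: total protein by sulforhodamine B absorbance as a cytotoxicity measure; measured one day after compound addition; fitted in both directions against DMSO so loss or gain of signal counts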
Outline: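 HUVEC + PBMC co-culture, LPS-stimulated; compound 24 h. 10% TCA fix, 0.1% SRB stain, A560. Bidirectional fit vs DMSO.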

[3] = read-out: Interleukin-1 alpha (IL1a), IL1A (gene 3552); assay: BSK_LPS_IL1a: BioMAP Diversity Plus: LPS Assay for Interleukin-1 alpha (IL1a) Biomarker Activity (AID 2283080); conditions: primary human HUVEC with PBMC; actives raise or lower the signal
Outline: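 HUVEC/PBMC co-culture, LPS system; 24 h after dosing; IL-1a by ELISA; gain or loss of signal fitted bidirectionally vs DMSO baseline.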

[4] = read-out: Monocyte Chemoattractant Protein-1 (MCP1), CCL2 (gene 6347); assay: BSK_LPS_MCP1: BioMAP Diversity Plus: LPS Assay for Monocyte Chemoattractant Protein-1 (MCP1) Biomarker Activity (AID 2283081); conditions: primary human HUVEC with PBMC; actives raise or lower the signal;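 as to AC50: secreted MCP-1 protein quantified by ELISA in culture supernatant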
Outline: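 ELISA read-out of MCP-1 after 24 h chemical dosing of a human umbilical vein endothelial cell/peripheral blood mononuclear cell co-culture stimulated with LPS. Gain or loss of signal fitted relative to DMSO controls.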

[5] = BSK_LPS_PGE2: BioMAP Diversity Plus: LPS Assay for Prostaglandin E2 (PGE2) Biomarker Activity (AID 2283082); conditions: primary human HUVEC with PBMC; actives raise or lower the signal;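 as to AC50: secreted prostaglandin E2 measured by ELISA in LPS-stimulated co-culture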
Outline: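 LPS-activated HUVEC/PBMC co-culture; cmpd dosed, 24 h; PGE2 by ELISA; bidirectional fit vs DMSO; SRB (0.1%, TCA-fixed, 560 nm) in parallel plates for overt cytotox.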

[6] = read-out: Macrophage colony-stimulating factor (MCSF), CSF1 (gene 1435); assay: BSK_LPS_MCSF: BioMAP Diversity Plus: LPS Assay for Macrophage colony-stimulating factor (MCSF) Biomarker Activity (AID 2283083); conditions: primary human HUVEC with PBMC; actives raise or lower the signal
Outline: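 HUVEC + PBMC co-culture (human primary), 24 h post-dose; M-CSF by ELISA; gain/loss of signal fitted bidirectionally vs DMSO baseline.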

[7] = read-out: Tissue Factor, F3 (gene 2152); assay: BSK_LPS_TissueFactor: BioMAP Diversity Plus: LPS Assay for Tissue Factor Biomarker Activity (AID 2283084); conditions: primary human HUVEC with PBMC; actives raise or lower the signal
Outline: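 HUVEC/PBMC co-culture, LPS-activated; CD142 ELISA read 24 h post-dose; bidirectional curve fit vs DMSO negative control.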

[8] = read-out: Tumor necrosis factor (Homo sapiens) (UniProt P01375); assay: BSK_LPS_TNFa: BioMAP Diversity Plus: LPS Assay for Tumour Necrosis Factor alpha (TNFa) Biomarker Activity (AID 2283085); conditions: primary human HUVEC with PBMC; actives raise or lower the signal;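 as to AC50: TNFa protein level quantified by ELISA in the co-culture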
Outline: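 Read-out is ELISA of TNFa in primary human endothelial cell–PBMC co-cultures at 24 h after compound. Activity in either direction was fitted against DMSO.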

[9] = read-out: Vascular cell adhesion molecule 1 (VCAM1), VCAM1 (gene 7412); assay: BSK_LPS_VCAM1: BioMAP Diversity Plus: LPS Assay for Vascular cell adhesion molecule 1 (VCAM1) Biomarker Activity (AID 2283086); conditions: primary human HUVEC with PBMC; actives raise or lower the signal
Outline: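 HUVEC + PBMC co-culture, LPS system; compound 24 h; VCAM-1 by ELISA; bidirectional fit vs DMSO control; parallel SRB (0.1%, TCA-fixed, 560 nm) for cytotoxicity.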

[10] = read-out: CD38, CD38 (gene 952); assay: BSK_SAg_CD38: BioMAP Diversity Plus: SAg Assay for CD38 Biomarker Activity (AID 2283087); conditions: primary human HUVEC with PBMC; actives raise or lower the signal
Outline: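 Human HUVEC plus PBMC co-culture stimulated with superantigen; CD38 measured by ELISA 24 h after chemical dosing. Fluorescence read-out, bidirectional fit against DMSO; cytotoxicity tracked in parallel by SRB and Alamar Blue.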

Measured: AC50

Sequence of Tumor necrosis factor (Homo sapiens) (P01375 whole entry, looked up): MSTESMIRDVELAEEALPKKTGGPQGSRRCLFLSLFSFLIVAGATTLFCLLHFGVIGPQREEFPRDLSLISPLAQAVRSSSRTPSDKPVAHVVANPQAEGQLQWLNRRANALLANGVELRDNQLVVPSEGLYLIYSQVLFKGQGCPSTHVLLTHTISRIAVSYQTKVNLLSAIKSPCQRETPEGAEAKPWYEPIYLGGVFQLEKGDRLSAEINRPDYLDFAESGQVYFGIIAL

O=C(Nc1ccccc1-c1ccc(Cl)cc1)c1cccnc1Cl
inactive: all assays above

N#CN=C1SCCN1Cc1ccc(Cl)nc1
inactive: all assays above

COC(=O)N(C(=O)N1CO[C@@]2(C(=O)OC)Cc3cc(Cl)ccc3C2=N1)c1ccc(OC(F)(F)F)cc1
active: [1] 5.43 µM | [2] 5.89 µM | [10] 5.95 µM
not listed: [7]
inactive: all other assays above

CSC(=O)c1c(C(F)F)nc(C(F)(F)F)c(C(=O)SC)c1CC(C)C
active: [2] 26.3 µM | [3] 15.1 µM | [6] 20 µM | [10] 20.8 µM
not listed: [1]
inactive: all other assays above

CCCC(=NOCC)C1=C(O)CC(CC(C)SCC)CC1=O (configuration not stated)
not listed: [7]
inactive: all other assays above

OC(c1ccc(Cl)cc1)(c1ccc(Cl)cc1)C(Cl)(Cl)Cl
active: [1] 30.6 µM | [3] 27.4 µM | [4] 30.6 µM | [5] 17.5 µM | [6] 29.5 µM | [8] 30.8 µM | [9] 29.3 µM | [10] 29.7 µM

COc1cc(Cl)c(OC)cc1Cl
not listed: [7]
inactive: all other assays above

Cc1c(COC(=O)[C@@H]2[C@H](/C=C(\Cl)C(F)(F)F)C2(C)C)cccc1-c1ccccc1
active: [1] 5.39 µM | [5] 4.57 µM | [6] 3.53 µM
not listed: [7]
inactive: all other assays above

CC(C)NC(=O)N1CC(=O)N(c2cc(Cl)cc(Cl)c2)C1=O
not listed: [7]
inactive: all other assays above

CC1(C)CON(Cc2ccccc2Cl)C1=O
not listed: [7]
inactive: all other assays above

Clc1cccc(C(Cl)(Cl)Cl)n1
not listed: [7]
inactive: all other assays above

COC(=O)NS(=O)(=O)c1ccc(N)cc1
not listed: [7]
inactive: all other assays above

Cc1cnc(C2=NC(C)(C(C)C)C(=O)N2)c(C(=O)O)c1 (configuration not stated)
not listed: [7]
inactive: all other assays above

O=C(O)c1c(Cl)ccc2cc(Cl)cnc12
not listed: [7]
inactive: all other assays above

Cn1c(-c2ccccc2)cc(-c2ccccc2)[n+]1C
active: [10] 2.68 µM
not listed: [7]
inactive: all other assays above

Nc1cnn(-c2ccccc2)c(=O)c1Cl
not listed: [7]
inactive: all other assays above

CC1(C)C(C=C(Cl)Cl)C1C(=O)OC(C#N)c1cccc(Oc2ccccc2)c1 (configuration not stated)
active: [2] 3.97 µM | [5] 4.89 µM | [8] 0.838 µM
not listed: [7]
inactive: all other assays above

CCC(C)n1c(=O)[nH]c(C)c(Br)c1=O (configuration not stated)
active: [8] 10.5 µM
not listed: [7]
inactive: all other assays above

N#Cc1c(Cl)cccc1Cl
not listed: [7]
inactive: all other assays above
